Hits are enriched below; roughly 21% of the tested compounds scored in any of these assays.
CHX counter = affects cycloheximide protein synthesis inhibition readout, counter-screen | cell reporter, cycloheximide protein synthesis inhibition counterscreen | max response, % | 12% of 300,000 active; in the data active means max response mostly above about 13%, no sharp cut-off; inactive means mostly below about 14%; further: read at 38.3 µM for the half of the compounds with a filed dose; 0% is about no effect
Shiga inhibitor = inhibitors of Shiga toxin in Vero cells. Vero cells, Shiga toxin protein synthesis inhibition reporter. inhibition, % at 38.7 µM. 9.2% of 290,000 active. AID 2315; in the data active means inhibition mostly above about 28%, no sharp cut-off; inactive means mostly below about 43%; further: 0% is about no effect
Pf growth 48h = inhibits P. falciparum growth in the first generation, 48 h; P. falciparum luciferase growth in erythrocytes, 48 h; Potency, µM (series often up to 28.7 µM), for the others: at the top dose activity change, negative = inhibition, most hits filed as inhibitors; 5.9% of 310,000 active; further: potency means the concentration at half of the fitted maximal effect; on the % scale 0 is the no-effect control and ±100 the full control effect
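Cell-based growth assay: transgenic P. falciparum expressing firefly luciferase, cultured in red cells within RPMI 1640 containing 0.5% w/v Albumax, 24 mM bicarbonate and gentamycin. A drop in luciferase activity indicates inhibition.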
AMA1-RON2 inh = AMA1-RON2 (P. falciparum) interaction inhibition. Potency, µM (titrated, usually from 58.2 µM), for inactives: at the highest dose activity change, negative = inhibition, most hits filed as inhibitors. AlphaScreen AMA1-biotinylated RON2 peptide binding. 0.2% of 360,000 active;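 further: potency means the concentration at half of the fitted maximal effect; 0% = vehicle wells and -100% = peptide control; nearly all actives have a fitted effect of over 45% in size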
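AMA1 (3D7) with his tag at 25 nM final met compounds first, then biotinylated RON2 peptide at 25 nM; detection used donor plus acceptor beads, 10 µg/mL apiece, read by AlphaScreen after 30 min at room temperature.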
HCV inhibitor = inhibitors of hepatitis C virus infection; Potency, µM (top dose mostly 41.8 µM), for the others: at the highest dose activity change, negative = inhibition, usual class: inhibitors; AID 651820; 3.4% of 340,000 active; Huh7.5.1 HCVcc-Cre infection, luciferase reporter, 44 h; further: potency means the concentration at half of the fitted maximal effect; on the % scale 0 is the no-effect control and ±100 the full control effect
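Compounds are dispensed onto cells plated 4 h earlier at 1,000 per well, with HCVcc-Cre virus (about 0.5 moi) added next. Following 44 h of culture, luminescent signal is measured for 15 sec after 15 min with substrate at room temperature.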
Pf growth 96h = P. falciparum growth inhibition at 96 hours | 6.9% of 320,000 active | P. falciparum luciferase reporter growth, 96 h | Potency, µM (top dose mostly 28.7 µM), without a hit: top-dose activity change, negative = inhibition, usual class: inhibitors | AID 504834; further: potency means the concentration at half of the fitted maximal effect; on the % scale 0 is the no-effect control and ±100 the full control effect
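Two parasite generations (96 h, 37 C, 5% CO2) of compound exposure in infected erythrocytes (0.05% parasitemia, 2% hematocrit). Luciferase-reporter P. falciparum; decreased luminescence indicates inhibited growth, aimed at apicoplast-acting delayed death.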
Numbers without * were called inactive; [ ] = remark or other dose. Unless noted, the call rests on the fitted dose curve; in most records, active means well fitted curve in the direction sought with a large enough effect; inconclusive means small, poorly fitted or top-dose-only effect, or another doubt; inactive means no such curve, though single readings can be large; an effect the other way counts as inactive or inconclusive.

c1ccc(-c2cccc(-c3ccccc3)n2)cc1 was read as CHX counter 48*, Shiga inhibitor 54*, AMA1-RON2 inh 38%, HCV inhibitor -1% and Pf growth 96h 45%.
Screening CN(c1ccccc1)c1nc(N)c([N+](=O)[O-])c(N2CCOCC2)n1 returned CHX counter 10, Shiga inhibitor 12, Pf growth 48h 40%, AMA1-RON2 inh -26%, HCV inhibitor -11% and Pf growth 96h 3%.
Screening CCc1cc2c(=O)n(-c3ccccc3)cnc2s1 returned CHX counter 53*, Shiga inhibitor 105*, Pf growth 48h 25%, AMA1-RON2 inh 11%, HCV inhibitor 12% and Pf growth 96h 8%.
Screening CC(C)(O)c1[nH]c2ccc(C(F)(F)F)cc2c1C(C)(C)O returned CHX counter 7.9*, Shiga inhibitor 20, Pf growth 48h 0%, AMA1-RON2 inh 7%, HCV inhibitor 9% and Pf growth 96h 28%.
Cc1c(C)c2c(OCC(=O)N3CCC(C(=O)O)CC3)cc3c(c2oc1=O)CCC(C)(C)O3 was read as CHX counter -3, Shiga inhibitor -2, Pf growth 48h inconclusive, AMA1-RON2 inh 0%, HCV inhibitor 37% and Pf growth 96h 5.2µM*.
COc1cc(CNc2cc(C)ccc2C)cc(OC)c1OC was read as CHX counter 13, Shiga inhibitor -10, Pf growth 48h 5.2µM*, AMA1-RON2 inh -8%, HCV inhibitor -16% and Pf growth 96h inconclusive.
`O=C(/C=C/c1ccc(Cl)cc1)N1CCOCC1` gave CHX counter 35*, Shiga inhibitor 54*, Pf growth 48h 36%, AMA1-RON2 inh 18%, HCV inhibitor 6% and Pf growth 96h 11%.
For O=C(CNc1ccccc1)Nc1cccc2ccccc12 the results were CHX counter -2, Shiga inhibitor -9, Pf growth 48h -1%, AMA1-RON2 inh -25%, HCV inhibitor 4% and Pf growth 96h inconclusive.
COc1ccc(-c2ccc3c(c2)c(Sc2ccccc2)c(-c2ccccc2)n3C)cc1 was read as AMA1-RON2 inh -1%.
`CC(NC(=O)NC(=O)c1ccc(Cl)cc1Cl)C1CC1` (centres undefined) gave CHX counter 39*, Shiga inhibitor 167*, Pf growth 48h 29%, AMA1-RON2 inh 0%, HCV inhibitor 7% and Pf growth 96h 38%.
O=C(Cn1ccsc1=NC(=O)C(F)(F)F)c1ccccc1 was read as CHX counter 30*, Shiga inhibitor 71, Pf growth 48h 153%, AMA1-RON2 inh 0%, HCV inhibitor -1% and Pf growth 96h 89%.
For O=C(O)c1cccc(-n2c(O)c(C=C3N=c4ccccc4=N3)sc2=S)c1 the results were CHX counter -2, Shiga inhibitor 18, Pf growth 48h 12µM*, AMA1-RON2 inh 76%, HCV inhibitor 22% and Pf growth 96h inconclusive.
`COc1cccc(-n2c(=O)n(Cc3ccccc3)c(=O)c3[nH]cnc32)c1C` gave CHX counter 8, Shiga inhibitor 15, Pf growth 48h -5%, AMA1-RON2 inh -18%, HCV inhibitor 0% and Pf growth 96h -2%.
Screening O=C(CCCSc1nc2ccccc2s1)NCc1ccco1 returned CHX counter 16*, Shiga inhibitor 81, AMA1-RON2 inh 5%, HCV inhibitor 2% and Pf growth 96h inconclusive.
For COc1ccc(OCCCSc2ncccn2)cc1 the results were CHX counter 39*, Shiga inhibitor 104*, Pf growth 48h 136%, AMA1-RON2 inh 3%, HCV inhibitor 6% and Pf growth 96h inconclusive.
O=Nc1c2cc(-c3ccccc3)[nH]nc-2c2ccccc12 was read as CHX counter 37*, Shiga inhibitor 101*, Pf growth 48h 226%, AMA1-RON2 inh -27%, HCV inhibitor inconclusive and Pf growth 96h 500%.
`O=C1NC2(CCCCC2)N=C1c1ccc(Br)cc1` gave CHX counter 15*, Shiga inhibitor -4, Pf growth 48h 8%, AMA1-RON2 inh 15% and HCV inhibitor 1%.
Screening O=C(Cn1cc(C(=O)C(F)(F)F)c2ccccc21)NCc1ccco1 returned CHX counter 47*, Shiga inhibitor 53, Pf growth 48h -10%, AMA1-RON2 inh 0%, HCV inhibitor -11% and Pf growth 96h inconclusive.
`CC1(C)CC(NC(=O)c2ccccn2)CC(C)(C)N1O` gave CHX counter -9, Shiga inhibitor -6, Pf growth 48h 20%, AMA1-RON2 inh -8%, HCV inhibitor -4% and Pf growth 96h 7%.
For O=C(CNC(=O)c1ccccc1)NCCc1nc2ccccc2[nH]1 the results were CHX counter 1, Shiga inhibitor 5, Pf growth 48h 13%, AMA1-RON2 inh -12% and HCV inhibitor 13%.
Cc1ccc2c(c1)C(c1ccccc1)N(C(=O)c1ccc(Br)cc1)CC(=O)N2 (centres undefined) was read as CHX counter -4, Shiga inhibitor -8, Pf growth 48h 0%[0.00184 µM], AMA1-RON2 inh -9%, HCV inhibitor inconclusive and Pf growth 96h -19%.
For CSCC[C@H](NC(=O)OC(C)(C)C)C(=O)N1CCC(C(=O)N[C@@H](C)C(=O)NCc2ccc(F)cc2)CC1 the results were CHX counter 1, Shiga inhibitor -1, Pf growth 48h inconclusive, AMA1-RON2 inh -1%, HCV inhibitor -15% and Pf growth 96h inconclusive.
`C=CCNC(=S)N(CC=C)C1CCS(=O)(=O)C1` (centres undefined) gave CHX counter -2, Shiga inhibitor -2, Pf growth 48h 15%, AMA1-RON2 inh -5%, HCV inhibitor 19% and Pf growth 96h 94%.
O=[N+]([O-])c1cncc([N+](=O)[O-])c1Nc1cccc(O)c1 was read as CHX counter -1, Shiga inhibitor 14, Pf growth 48h inconclusive, AMA1-RON2 inh -3%, HCV inhibitor -16% and Pf growth 96h inconclusive.
`CC1CC(C)CN(C(=O)CSc2ncnc3sccc23)C1` (centres undefined) gave Pf growth 48h -13%, AMA1-RON2 inh 1%[11.6 µM], HCV inhibitor 0% and Pf growth 96h 69%.
O=C(Nc1ccc([N+](=O)[O-])cc1Br)c1cc2ccccc2nc1Cl was read as CHX counter 2, Shiga inhibitor -2, Pf growth 48h 0.19µM*, AMA1-RON2 inh -9%, HCV inhibitor -8% and Pf growth 96h 0.33µM*.

From PubChem
